# Activity calls are given as the source filed them.
# What was measured:
# [1] = optical density shifts of acrAB sulA E. coli – strain DRC41, OD650, 48 h, E. coli filamentation inducer project, primary screen (AID 1152); conditions: higher = more signal, called active from +8 up or from −8 down;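 also: E. coli MC1000 strain DRC41 lacking acrAB efflux pump and sulA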
# [2] = probe aLefty1 binding on compound microarray – biochemical, small-molecule microarray, 635/667 nm fluorescence, primary screen (AID 1153); conditions: higher = more signal;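 also: score merges spot fluorescence with signal-to-noise ratio from the scanned slide images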
# [3] = plasmodial surface anion channel blockers, osmotic lysis – cell-based, P. falciparum Indochina, OD700, 1 h, primary screen (AID 1154); conditions: P. falciparum Indochina infected RBC osmotic lysis, higher = more signal, called active from +8 up or from −8 down
# [4] = plasmodial surface anion channel blockers, osmotic lysis – cell-based, P. falciparum Indochina, OD700, 2 h, primary screen (AID 1155);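 also: lysis reports solute entry through the parasite surface anion channel PSAC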; conditions: P. falciparum Indochina infected erythrocytes, higher = more signal, called active from +8 up or from −8 down
# [5] = changes in parasitized red cell lysis, either direction – P. falciparum Indochina, OD700, 3 h, PSAC antagonist project, primary screen (AID 1156); conditions: P. falciparum-infected erythrocytes, osmotic lysis, higher = more signal, called active from +8 up or from −8 down
# [6] = plasmodial surface anion channel blockers, osmotic lysis – cell-based, P. falciparum Indochina, OD700, 18 h, primary screen (AID 1157); conditions: P. falciparum Indochina infected erythrocytes, osmotic lysis OD700, 18 h; higher = more signal, called active from +8 up or from −8 down
# [7] = S6 kinase pathway phospho-S6 level changes – cell-based, A549, cytoblot, luminescence, serum-stimulated, primary screen (AID 1158); conditions: 5 h, higher = more signal;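 also: serum-stimulated A549 lung adenocarcinoma cells; signal is phosphorylated S6 detected by cytoblot immunostaining with HRP secondary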
# [8] = molecular target: NADPH oxidase 2 (Homo sapiens) (UniProt P04839); assay: compounds shifting NOX2 Amplex Red fluorescence – cell-based, HEK293-NOX2, PMA-stimulated, NOX inhibitor project, primary screen (AID 1159); conditions: 45 min, higher = more signal, called active from +8 up or from −8 down; also: test concentration not given here
# NADPH oxidase 2 (Homo sapiens), sequence (P04839 whole entry, looked up): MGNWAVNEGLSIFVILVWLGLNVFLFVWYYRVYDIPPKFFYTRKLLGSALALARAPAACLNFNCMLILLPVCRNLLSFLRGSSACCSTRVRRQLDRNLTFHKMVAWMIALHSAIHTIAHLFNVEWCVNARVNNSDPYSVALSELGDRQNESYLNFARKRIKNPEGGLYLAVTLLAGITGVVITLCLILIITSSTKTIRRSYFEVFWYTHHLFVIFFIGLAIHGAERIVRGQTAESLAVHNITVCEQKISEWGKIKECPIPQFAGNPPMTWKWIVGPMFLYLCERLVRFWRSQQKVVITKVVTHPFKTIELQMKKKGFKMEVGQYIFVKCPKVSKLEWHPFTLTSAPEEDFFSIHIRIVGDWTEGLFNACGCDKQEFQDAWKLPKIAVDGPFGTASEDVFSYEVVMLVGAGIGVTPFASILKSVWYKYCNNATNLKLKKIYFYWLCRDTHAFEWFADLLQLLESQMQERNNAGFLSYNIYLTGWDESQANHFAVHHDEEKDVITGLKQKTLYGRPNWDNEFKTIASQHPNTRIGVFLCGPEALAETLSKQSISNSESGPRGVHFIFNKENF
# [9] = molecular target: NADPH oxidase 4 (Homo sapiens) (UniProt Q9NPH5); assay: compounds shifting NOX4 Amplex Red fluorescence – cell-based, HEK293-NOX4, tetracycline-induced, NOX inhibitor project, primary screen (AID 1160); conditions: HEK293-NOX4, Amplex Red H2O2 fluorescence, 45 min; higher = more signal, called active from +8 up or from −8 down
# NADPH oxidase 4 (Homo sapiens), sequence (Q9NPH5 whole entry, looked up): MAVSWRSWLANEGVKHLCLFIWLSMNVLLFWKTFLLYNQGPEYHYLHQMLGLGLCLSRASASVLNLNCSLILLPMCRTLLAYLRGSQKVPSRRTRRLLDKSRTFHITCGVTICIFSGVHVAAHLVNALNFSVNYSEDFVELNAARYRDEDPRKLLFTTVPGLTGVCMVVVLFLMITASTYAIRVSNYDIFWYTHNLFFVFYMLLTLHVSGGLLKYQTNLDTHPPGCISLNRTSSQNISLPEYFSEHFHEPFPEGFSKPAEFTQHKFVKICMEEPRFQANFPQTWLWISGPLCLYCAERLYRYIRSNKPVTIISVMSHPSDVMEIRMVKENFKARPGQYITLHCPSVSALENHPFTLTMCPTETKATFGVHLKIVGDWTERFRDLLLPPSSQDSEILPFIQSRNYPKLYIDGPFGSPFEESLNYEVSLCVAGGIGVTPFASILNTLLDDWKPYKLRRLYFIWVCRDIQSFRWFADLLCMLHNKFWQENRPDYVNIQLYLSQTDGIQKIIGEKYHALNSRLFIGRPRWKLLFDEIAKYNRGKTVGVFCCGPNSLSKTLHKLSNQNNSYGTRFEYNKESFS
# [10] = molecular target: NADPH oxidase 5 (Homo sapiens) (UniProt Q96PH1); assay: compounds shifting NOX5 Amplex Red fluorescence – cell-based, HEK293-NOX5, NOX inhibitor project, primary screen (AID 1161); conditions: HEK293-NOX5, ionomycin, 45 min, higher = more signal
# NADPH oxidase 5 (Homo sapiens), sequence (Q96PH1 whole entry, looked up): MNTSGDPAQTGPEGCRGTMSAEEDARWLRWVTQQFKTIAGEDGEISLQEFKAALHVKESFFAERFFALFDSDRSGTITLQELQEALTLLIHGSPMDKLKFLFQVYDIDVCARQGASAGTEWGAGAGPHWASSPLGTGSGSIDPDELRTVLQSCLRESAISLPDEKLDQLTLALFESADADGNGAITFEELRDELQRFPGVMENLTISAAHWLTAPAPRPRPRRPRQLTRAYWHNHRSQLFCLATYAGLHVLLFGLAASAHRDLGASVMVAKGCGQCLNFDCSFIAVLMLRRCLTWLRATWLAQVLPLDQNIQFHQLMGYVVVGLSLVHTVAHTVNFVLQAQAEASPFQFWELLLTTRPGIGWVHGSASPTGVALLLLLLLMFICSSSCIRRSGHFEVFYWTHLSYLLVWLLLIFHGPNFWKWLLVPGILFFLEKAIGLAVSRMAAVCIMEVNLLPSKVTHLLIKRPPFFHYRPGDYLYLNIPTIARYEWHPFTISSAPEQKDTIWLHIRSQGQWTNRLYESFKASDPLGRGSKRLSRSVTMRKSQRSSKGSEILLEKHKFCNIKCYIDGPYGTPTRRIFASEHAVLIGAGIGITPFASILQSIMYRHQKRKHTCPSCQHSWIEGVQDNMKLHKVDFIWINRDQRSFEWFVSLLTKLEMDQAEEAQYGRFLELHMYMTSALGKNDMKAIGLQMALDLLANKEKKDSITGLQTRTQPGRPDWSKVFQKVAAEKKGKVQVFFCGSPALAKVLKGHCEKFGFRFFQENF
# [11] = compound effects on lung adenocarcinoma cell viability – A549, calcein-AM fluorescence, 48 h, basal, profiling panel (AID 1162); conditions: higher = more signal; also: test concentration not given here
# [12] = compound effects on differentiated 3T3-L1 adipocyte viability – cell-based, 3T3-L1 adipocytes, calcein-AM fluorescence, 48 h, basal, profiling panel (AID 1163); conditions: 3T3-L1 adipocytes viability, higher = more signal; also: test concentration not given here
# [13] = compound effects on hepatocellular carcinoma cell viability – HepG2, calcein-AM fluorescence, 48 h, basal, profiling panel (AID 1164); conditions: higher = more signal; also: test concentration not given here
# [14] = compound effects on multiple myeloma cell viability – MM1S, calcein-AM fluorescence, 48 h, basal, profiling panel (AID 1165); conditions: higher = more signal; also: test concentration not given here
# [15] = calcein-AM signal in unstimulated myeloma cells – cell-based, calcein-AM fluorescence, 48 h, PK04 Diversity Set, profiling panel (AID 1166); conditions: RPMI8226 myeloma viability, higher = more signal;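 also: cells grown under basal conditions without added stimulus; test concentration not given here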
# [16] = JC-1 mitochondrial signal, unstimulated HepG2 cells – cell-based, JC-1 fluorescence, 24 h, 100 nL compound, profiling panel (AID 1167); conditions: HepG2 mitochondrial potential, higher = more signal; also: test concentration not given here
# [17] = JC-1 mitochondrial signal, unstimulated adipocytes – cell-based, JC-1 fluorescence, 3T3-L1 adipocytes, 24 h, 100 nL compound, profiling panel (AID 1168); conditions: JC-1 mitochondrial fluorescence, higher = more signal, called active from +8 up or from −8 down; also: test concentration not given here
# [18] = JC-1 mitochondrial signal, unstimulated myeloma cells – cell-based, JC-1 fluorescence, RPMI8226, 24 h, 100 nL compound, profiling panel (AID 1169); conditions: JC-1 mitochondrial potential fluorescence, higher = more signal; also: test concentration not given here
# [19] = JC-1 mitochondrial signal, unstimulated MM1S myeloma – cell-based, JC-1 fluorescence, 24 h, 100 nL compound, profiling panel (AID 1170); conditions: MM1S mitochondrial potential, higher = more signal; also: test concentration not given here
# [20] = resazurin metabolic signal in A549 cells – cell-based, resazurin fluorescence, 24 h, PK04 Diversity Set, profiling panel (AID 1171); conditions: A549 viability, higher = more signal, called active from +8 up or from −8 down; also: test concentration not given here
SMILES,z-score [1],composite z-score [2],z-score [3],z-score [4],z-score [5],z-score [6],z-score [7],z-score [8],z-score [9],z-score [10],z-score [11],z-score [12],z-score [13],z-score [14],z-score [15],z-score [16],z-score [17],z-score [18],z-score [19],z-score [20]
O=C1[C@H]2[C@H]3[C@H](O)[C@H](O)CC(=NOCc4ccccc4)[C@@H]3CC[C@H]2C(=O)N1Cc1ccccc1,0.569 (inactive),-0.147,0.124 (inactive),0.321 (inactive),0.0319 (inactive),0.627 (inactive),-0.618,-0.85 (inactive),0.433 (inactive),0.326,-0.618,-0.176,-0.851,0.188,-0.16,-0.169,-0.399 (inactive),-0.164,-0.926,1.59 (inactive)
C#CCCCON=C1C[C@@H](O)[C@@H](O)[C@@H]2[C@@H]3C(=O)N([C@@H](C)c4ccccc4)C(=O)[C@@H]3CC[C@H]12,-1.08 (inactive),0.75,0.553 (inactive),-0.645 (inactive),-0.318 (inactive),-2.13 (inactive),-0.235,-0.599 (inactive),-1.21 (inactive),0.579,-0.858,-0.0991,-0.106,0.348,-1.39,0.359,0.114 (inactive),0.234,-0.53,-0.0314 (inactive)
C[C@H]1CC[C@@H](C(=O)O)N[C@@H]1c1ccc(C#CCN(C)C)cc1,0.883 (inactive),-0.231,0.167 (inactive),-0.219 (inactive),0.274 (inactive),-0.0947 (inactive),0.112,0.903 (inactive),-0.00118 (inactive),0.0715,0.683,0.398,0.777,0.601,-0.338,0.984,0.461 (inactive),-0.562,0.921,0.413 (inactive)
O[C@@H](Cc1ccccc1)[C@H]1C2C=CCCC(c3ccccc3)=C2CN1Cc1cccc(Cl)c1 (stereo not given in full),3.28 (inactive),-0.104,4.33 (inactive),0.669 (inactive),1.16 (inactive),0.476 (inactive),0.459,-0.384 (inactive),-0.868 (inactive),-0.41,1.89,0.101,0.662,-3.27,-3.43,0.514,-0.366 (inactive),-1.09,-0.823,0.75 (inactive)
CC(CCN1CCc2nc(-c3ccccc3)c(-c3ccccc3)cc2C1)=NO[C@@H](C)c1cn([C@H](CO)Cc2ccccc2)nn1,-1.44 (inactive),-0.103,-0.278 (inactive),-1.89 (inactive),0.0934 (inactive),-2.16 (inactive),1.52,-7.26 (inactive),-1.51 (inactive),-4.19,2.69,0.343,1.4,-0.352,-0.0077,1.87,-0.353 (inactive),0.555,0.41,-0.81 (inactive)
CCc1cc2c(nc1CC)CCN(CCC(C)=NOC(C)CN1CCCc3nc(C)c(C)cc31)C2 (stereo not given),-1.97 (inactive),0.876,2.25 (inactive),-0.0243 (inactive),0.0813 (inactive),0.146 (inactive),-1.08,-1.41 (inactive),-0.293 (inactive),-1.86,0.566,-0.326,0.595,-2.4,-0.305,1.31,-0.415 (inactive),-0.668,-0.342,0.103 (inactive)
O=C1CCCC=C1C(O)CCOCc1ccccc1 (stereo not given),-1.7 (inactive),-0.342,0.427 (inactive),-0.127 (inactive),0.452 (inactive),-0.118 (inactive),-0.235,1.18 (inactive),0.45 (inactive),-0.00615,-0.43,0.0411,-0.457,-1.42,0.452,-0.667,0.0503 (inactive),0.215,0.527,-0.323 (inactive)
C#C[C@@H](CC)O[Si](C#Cc1ccc(Oc2ccccc2)cc1)(C(C)C)C(C)C,-0.49 (inactive),0.0404,0.788 (inactive),1.4 (inactive),-1.4 (inactive),0.335 (inactive),-0.724,0.278 (inactive),-0.366 (inactive),-1.51,-2.96,-1.01,-2.63,-2.97,-4.2,-2.29,-0.068 (inactive),-0.291,-1.11,-0.936 (inactive)
COc1ccc(-c2nc3c(c4c2C[C@H](C)OC4)CN(CCC(C)C)CC3)cc1,0.498 (inactive),0.0687,1.78 (inactive),0.673 (inactive),0.511 (inactive),0.123 (inactive),-0.0895,-0.112 (inactive),0.239 (inactive),0.684,0.537,-0.49,0.443,0.508,-0.234,1.7,-0.613 (inactive),0.0911,-0.685,-0.0598 (inactive)
COc1ccc(COC(=O)NN=C2C[C@@H](O)[C@@H](O)[C@@H]3[C@@H]4C(=O)N(Cc5ccc6c(c5)OCO6)C(=O)[C@@H]4CC[C@@H]23)cc1,0.306 (inactive),1.15,11.8 (active),0.801 (inactive),0.819 (inactive),-1.17 (inactive),1.27,-0.377 (inactive),0.343 (inactive),0.964,0.378,1.11,-0.273,-0.652,-0.0219,0.621,1.04 (inactive),-0.3,-1.61,0.0201 (inactive)
CCc1cc2c(nc1CC)CCN(CCC(C)=NOC[C@@H](O)COCc1ccco1)C2,0.538 (inactive),1.09,2.3 (inactive),-0.0282 (inactive),0.0761 (inactive),0.147 (inactive),-0.659,-0.566 (inactive),0.162 (inactive),1.84,0.902,0.592,0.526,-0.548,-0.862,1.44,-0.901 (inactive),-0.824,0.581,-0.527 (inactive)
CCOC(=O)[C@H](CC(C)C)NC(=O)CCC1CC(OC(=O)NCc2cccc3ccccc23)CC2(CCCC(COC(=O)NCCN3CCOCC3)O2)O1 (stereo not given in full),-2.17 (inactive),-0.275,-0.839 (inactive),-0.655 (inactive),-2.08 (inactive),-0.709 (inactive),0.0369,0.428 (inactive),0.647 (inactive),-0.0177,0.609,0.0174,-0.667,0.109,-0.275,-0.084,-1.16 (inactive),-0.268,-0.166,1.29 (inactive)
CCOC(=O)[C@H](CC(C)C)NC(=O)CCC1CC(OC(=O)NCCc2ccc(F)cc2)CC2(CCCC(COC(=O)NCc3ccccc3)O2)O1 (stereo not given in full),-1.06 (inactive),0.0536,3.44 (inactive),-1.22 (inactive),1.39 (inactive),-1.42 (inactive),1.78,-0.945 (inactive),-0.797 (inactive),-2.24,-0.138,0.0596,-3.35,-3.45,-3.81,-2.07,0.154 (inactive),-0.165,-1.45,0.29 (inactive)
CC(C)=CCCC(C)=CCON=C1C[C@@H](O)[C@@H](O)[C@@H]2[C@@H]3C(=O)N(C[C@@H]4CCCO4)C(=O)[C@@H]3CC[C@@H]12,0.381 (inactive),0.0371,1.53 (inactive),0.767 (inactive),0.369 (inactive),0.549 (inactive),-0.622,0.752 (inactive),0.604 (inactive),0.0838,0.113,-0.833,-0.315,0.182,-0.0114,-1.31,0.729 (inactive),-0.495,-0.761,0.0805 (inactive)
CC(C)=C1C(=O)C(c2ccccc2)=C2CN3C(=O)N(CCc4ccccc4)C(=O)[C@]3(Cc3ccc(F)cc3)[C@H]21,-2.71 (inactive),0.318,20.9 (active),4.68 (inactive),1.48 (inactive),0.813 (inactive),-0.51,-0.578 (inactive),-1.03 (inactive),-1.11,-0.751,-0.0154,-0.435,-0.871,-0.975,1.07,-1.68 (inactive),-0.0557,-0.339,0.0406 (inactive)
C=CC[C@]1(C(=O)NCc2ccccc2)N=C(c2ccc(OCCCO)cc2)O[C@H]1c1ccccc1,-0.0491 (inactive),0.398,14.6 (active),1.83 (inactive),0.668 (inactive),1.26 (inactive),-0.0429,-2.86 (inactive),-0.495 (inactive),-1.96,-1.38,0.43,-1.98,-2.75,-3.75,-0.022,-0.18 (inactive),-1.31,-0.988,0.953 (inactive)
O=C1[C@H]2[C@H]3[C@H](O)[C@H](O)CC(=NOCc4ccccc4)[C@H]3CC[C@H]2C(=O)N1C[C@@H]1CCCO1,0.144 (inactive),0.0455,5.97 (inactive),0.673 (inactive),-0.0092 (inactive),0.479 (inactive),0.067,0.421 (inactive),0.511 (inactive),-1.46,0.0598,-0.247,-0.85,-0.306,0.422,-0.528,-1.13 (inactive),-0.669,-0.153,0.469 (inactive)
O=C(CS)NCCCCCNC(=O)[C@@H]1C[C@@H]2C(=O)N[C@@H](Cc3ccccc3)C(=O)N2[C@@H]1c1ccc(O)cc1,0.942 (inactive),0.0839,10.1 (active),1.07 (inactive),-0.676 (inactive),0.325 (inactive),-0.205,0.727 (inactive),-0.142 (inactive),0.0233,0.557,0.239,1.15,0.477,0.617,-0.0506,-0.325 (inactive),0.149,-0.625,-0.181 (inactive)

# Reference: PubChem BioAssay
